From PubChem BioAssay (NCI)
This is part of a sample that, as a whole, favours compounds with a hit. Of some 79,000 tested, about 15% had one in any assay. The source made the active and inactive calls. Cut-off read from the data, not from the text of the source: active = growth inhibition above about 70%; inactive = the rest.

Legend:
[1] = NCI Yeast Anticancer Drug Screen. Data for the rad50 strain (AID 155);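 note: 0% = growth of vehicle-only cultures of the same strain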; details: S. cerevisiae rad50 strain growth inhibition, stronger effect = higher value
Method in brief: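 DNA repair mutant yeast, compound exposure, growth read-out; inhibition is taken relative to vehicle.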

[2] = NCI Yeast Anticancer Drug Screen. Data for the mec2-1 strain (AID 157); details: S. cerevisiae mec2-1 strain, stronger effect = higher value
Method in brief: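 Test agents were screened against the mec2-1 yeast strain, with defined DNA repair or cell cycle alteration. Growth was scored as inhibition against vehicle-only controls.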

[3] = NCI Yeast Anticancer Drug Screen. Data for the sgs1 mgt1 strain (AID 161);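 note: 0% = growth of cultures given vehicle only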; details: S. cerevisiae sgs1 mgt1 strain, stronger effect = higher value
Method in brief: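 Mutant yeast exposed to compound; growth scored against vehicle-only wells.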

[4] = NCI Yeast Anticancer Drug Screen. Data for the cln2 rad14 strain (AID 165);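 note: 0% = growth equal to vehicle treated cultures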; details: S. cerevisiae cln2 rad14 strain, stronger effect = higher value
Method in brief: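 Growth of compound-exposed yeast (cln2 rad14 genotype) measured and expressed as inhibition relative to vehicle.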

[5] = NCI Yeast Anticancer Drug Screen. Data for the bub3 strain (AID 167); details: S. cerevisiae bub3 mutant strain, stronger effect = higher value
Method in brief: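 In this screen, a yeast mutant lacking normal mitotic checkpoint function is challenged with compound. Relative growth versus vehicle gives the inhibition value.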

[6] = NCI Yeast Anticancer Drug Screen. Data for the mlh1 rad18 strain (AID 175); details: S. cerevisiae mlh1 rad18 strain growth inhibition, stronger effect = higher value
Method in brief: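 In this whole-cell yeast screen, a strain with altered DNA damage repair is challenged with compound, and its growth is measured against matched vehicle-treated controls.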

[7] = at 5.0 µM (retest, dose inferred, filed as 0.5)
[8] = at 50.0 µM (retest, dose inferred, filed as 5.0)

Measured: growth inhibition

CCOP(=O)(OCC)Oc1ccc([N+](=O)[O-])cc1
inactive: [1]; [7] 8% | [1]; [8] -5% | [1]; at 50.0 µM 0.55% | [2]; [7] -10% | [2]; [8] -13% | [2]; at 50.0 µM 2.65% | [3]; [7] 12% | [3]; [8] 16% | [3]; at 50.0 µM -7% | [4]; [7] 6% | [4]; [8] 7% | [4]; at 50.0 µM 38.7% | [5]; [7] -4% | [5]; [8] 14% | [5]; at 50.0 µM 9.8% | [6]; [7] 13% | [6]; [8] 4% | [6]; at 50.0 µM 3.55%

COC(=O)C1=C(O)C(C(=O)OC)[C@]2(O)[C@@H](C(=O)OC)[C@H]1C[C@@H](c1ccccc1)[C@@H]2C(=O)OC (some centres not stated)
active: [1]; [8] 98% | [1]; at 50.0 µM 97.7% | [2]; [8] 97% | [2]; at 50.0 µM 98.3% | [3]; [8] 97% | [3]; at 50.0 µM 98.3% | [4]; [8] 92% | [4]; at 50.0 µM 84.3% | [5]; [8] 97% | [5]; at 50.0 µM 98.2% | [6]; [8] 98% | [6]; at 50.0 µM 98.6%
inactive: [1]; [7] 4% | [2]; [7] 3% | [3]; [7] 10% | [4]; [7] 11% | [5]; [7] 3% | [6]; [7] 10%

C[C@]12CC/C(=N\OC(=O)Nc3ccccc3)C=C1CC[C@@H]1C2CC[C@@]2(C)C1CC[C@@H]2OC(=O)Nc1ccccc1 (some centres not stated)
inactive: [1]; [7] -7% | [1]; at 50.0 µM 47.2% | [2]; [7] -2% | [3]; [7] 1% | [3]; at 50.0 µM 4% | [4]; [7] -5% | [4]; [8] 47% | [4]; at 50.0 µM 31.9% | [5]; [7] -8% | [5]; [8] 65% | [6]; [7] -4%
active: [1]; [8] 71% | [2]; [8] 71% | [2]; at 50.0 µM 95% | [3]; [8] 86% | [5]; at 50.0 µM 93.1% | [6]; [8] 87% | [6]; at 50.0 µM 89%

COc1cc(Br)cc(/C=C(\C)[N+](=O)[O-])c1O
inactive: [1]; [7] 11% | [2]; [7] 7% | [3]; [7] 18% | [4]; [7] -5% | [5]; [7] -1% | [6]; [7] 9%
active: [1]; [8] 96% | [1]; at 50.0 µM 99.5% | [2]; [8] 95% | [2]; at 50.0 µM 99.8% | [3]; [8] 97% | [3]; at 50.0 µM 99.8% | [4]; [8] 94% | [4]; at 50.0 µM 99.5% | [5]; [8] 97% | [5]; at 50.0 µM 99.7% | [6]; [8] 97% | [6]; at 50.0 µM 99.7%

CN(C)CC(Cl)CCl (configuration not stated)
active: [1]; [8] 86% | [1]; at 50.0 µM 88.9% | [2]; [8] 71% | [2]; at 50.0 µM 80.2% | [3]; [8] 75% | [6]; [8] 82%
inactive: [1]; [7] 19% | [2]; [7] -1% | [3]; [7] 14% | [3]; at 50.0 µM 43.5% | [4]; [7] -4% | [4]; [8] 64% | [4]; at 50.0 µM 55.9% | [5]; [7] -8% | [5]; [8] 8% | [5]; at 50.0 µM 9.25% | [6]; [7] 15% | [6]; at 50.0 µM 49.5%

O=[N+]([O-])[O][Tl]([c]1ccccc1)[c]1ccccc1
inactive: [1]; [7] -4% | [1]; [8] 41% | [1]; at 50.0 µM 15.3% | [2]; [7] -4% | [2]; [8] 54% | [2]; at 50.0 µM 21.4% | [3]; [7] -4% | [3]; [8] 56% | [3]; at 50.0 µM 49.5% | [4]; [7] -4% | [4]; [8] 57% | [4]; at 50.0 µM 20.4% | [5]; [7] -3% | [5]; at 50.0 µM 51.8% | [6]; [7] -3% | [6]; [8] 41% | [6]; at 50.0 µM 8.3%
active: [5]; [8] 75%

CCC[CH2][Sn]1([CH2]CCC)[O]CC(c2ccccn2)C[O]1
inactive: [1]; [7] 36% | [2]; [7] 28% | [3]; [7] 34% | [4]; [7] 21% | [5]; [7] 37% | [6]; [7] 44%
active: [1]; [8] 98% | [1]; at 50.0 µM 87.2% | [2]; [8] 98% | [2]; at 50.0 µM 90.7% | [3]; [8] 98% | [3]; at 50.0 µM 88.2% | [4]; [8] 97% | [4]; at 50.0 µM 89.5% | [5]; [8] 99% | [5]; at 50.0 µM 89% | [6]; [8] 98% | [6]; at 50.0 µM 87.4%

CC(=O)OCC1OC([S-])C(OC(C)=O)C(OC(C)=O)C1OC(C)=O.CC[PH+](CC)CC.CC[PH+](CC)CC.[Au].[Au] (configuration not stated)
active: [1]; [7] 100% | [1]; [8] 99% | [1]; at 50.0 µM 89.8% | [2]; [7] 99% | [2]; [8] 99% | [2]; at 50.0 µM 92% | [3]; [7] 99% | [3]; [8] 99% | [3]; at 50.0 µM 92% | [4]; [7] 98% | [4]; [8] 99% | [4]; at 50.0 µM 91.3% | [5]; [7] 99% | [5]; [8] 99% | [5]; at 50.0 µM 89.9% | [6]; [7] 96% | [6]; [8] 98% | [6]; at 50.0 µM 90%

Cc1cc([N+](=O)[O-])c(O)c([N+](=O)[O-])c1C
active: [1]; [8] 71% | [3]; [8] 70% | [6]; [8] 90%
inactive: [1]; [7] 2% | [1]; at 50.0 µM 67.5% | [2]; [7] 12% | [2]; [8] 47% | [2]; at 50.0 µM 26.6% | [3]; [7] 3% | [3]; at 50.0 µM 62.5% | [4]; [7] -42% | [4]; [8] 34% | [4]; at 50.0 µM 45.4% | [5]; [7] 11% | [5]; [8] 58% | [5]; at 50.0 µM 63.2% | [6]; [7] -7% | [6]; at 50.0 µM 54.1%
